Bioassay records (PubChem)
Only a selection was taken, and hits are over-represented in it overall.
Shiga toxin inh: Shiga toxin inhibition. Vero cells, Shiga toxin protein synthesis inhibition reporter. inhibition, % at 38.7 µM. 290,000 tested, 9.2% active. AID 2315; in the data active = inhibition mostly above about 28%, no sharp cut-off; inactive = mostly below about 43%; also: 0% is about no effect
LmPK inh: blocks Leishmania mexicana pyruvate kinase activity | Potency, µM (highest dose often 57.5 µM), inactives show top-dose activity change, negative = inhibition, usual class: inhibitors | AID 1721 | 290,000 tested, 0.37% active | purified LmPK, Kinase-Glo ATP luminescence, 1 h; also: potency is read from the fitted curve at half-maximal effect; % is scaled to controls: 0 for no effect and ±100 for the full control effect
Target sequence (Q27686 whole entry, looked up): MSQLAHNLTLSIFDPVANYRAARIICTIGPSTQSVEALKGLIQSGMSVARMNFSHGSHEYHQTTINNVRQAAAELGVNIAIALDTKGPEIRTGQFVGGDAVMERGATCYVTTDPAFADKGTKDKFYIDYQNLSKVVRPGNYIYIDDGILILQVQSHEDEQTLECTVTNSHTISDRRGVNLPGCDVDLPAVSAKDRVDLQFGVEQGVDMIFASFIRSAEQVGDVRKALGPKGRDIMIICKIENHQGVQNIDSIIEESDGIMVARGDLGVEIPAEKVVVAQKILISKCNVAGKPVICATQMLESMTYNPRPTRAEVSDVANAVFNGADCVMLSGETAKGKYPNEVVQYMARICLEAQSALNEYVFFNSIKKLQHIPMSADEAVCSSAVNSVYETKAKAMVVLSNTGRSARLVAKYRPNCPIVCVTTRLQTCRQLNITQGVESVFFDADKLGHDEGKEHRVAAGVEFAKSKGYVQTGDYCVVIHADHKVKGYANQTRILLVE
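ATP generated from ADP (0.1 mM) and PEP (0.5 mM) by 0.1 nM LmPK over 1 h at room temperature (pH 7.2 imidazole buffer) was detected by coupled luciferase luminescence. Values were normalized to uninhibited and no-enzyme wells.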
Cycloheximide cs: affects cycloheximide protein synthesis inhibition readout, counter-screen; cell reporter, cycloheximide protein synthesis inhibition counterscreen; max response, %; 300,000 tested, 12% active; AID 2314; in the data active = max response mostly above about 13%, no sharp cut-off; inactive = mostly below about 14%; also: read at 38.3 µM for the half of the compounds with a filed dose; 0% is about no effect
TbPYK inhibitor: inhibitors of Trypanosoma brucei pyruvate kinase; Q57TT1; TbPYK enzyme, Kinase-Glo Plus ATP luminescence, 45 min; Potency, µM (doses to about 76.8 µM), for inactives: top-dose activity, negative = inhibition, usual class: inhibitors; 410,000 tested, 0.12% active; also: potency is read from the fitted curve at half-maximal effect; % is scaled to controls: 0 for no effect and ±100 for the full control effect; nearly all actives have a fitted effect of over 50% in size
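Activity of T. brucei pyruvate kinase was followed by Kinase-Glo Plus luminescence after the enzyme reacted 45 min at room temperature with 130 uM ADP (final) and substrate. Test compounds were added before ADP at multiple concentrations.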
Sm TGR block: S. mansoni TGR enzyme inhibition; purified TGR, DTNB reduction, TNB absorbance 405 nm; AID 485364; Q962Y6; Potency, µM (series often up to 114 µM), for the others: top-dose activity change, negative = inhibition, most hits filed as inhibitors; 360,000 tested, 3% active; also: potency is read from the fitted curve at half-maximal effect; % is scaled to controls: 0 for no effect and ±100 for the full control effect; nearly all actives have a fitted effect of over 60% in size
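TGR 20 nM + NADPH 100 uM (dispensed conc.), cpd preinc 15 min RT; start with NADPH (500 uM addition) then DTNB (15 mM addition). Kinetic TNB absorbance, 405 nm filter. Four-parameter Hill fit across titration.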
Giardia FBPA inh: Giardia lamblia aldolase inhibition; 290,000 tested, 0.71% active; AID 2451; Potency, µM (highest dose often 59.6 µM), inactives show at the highest dose activity, negative = inhibition, actives largely listed as inhibitors; purified Giardia FBPA; also: potency is read from the fitted curve at half-maximal effect; % is scaled to controls: 0 for no effect and ±100 for the full control effect; nearly all actives have a fitted effect of over 55% in size
Target sequence (A8B2U2 whole entry, looked up): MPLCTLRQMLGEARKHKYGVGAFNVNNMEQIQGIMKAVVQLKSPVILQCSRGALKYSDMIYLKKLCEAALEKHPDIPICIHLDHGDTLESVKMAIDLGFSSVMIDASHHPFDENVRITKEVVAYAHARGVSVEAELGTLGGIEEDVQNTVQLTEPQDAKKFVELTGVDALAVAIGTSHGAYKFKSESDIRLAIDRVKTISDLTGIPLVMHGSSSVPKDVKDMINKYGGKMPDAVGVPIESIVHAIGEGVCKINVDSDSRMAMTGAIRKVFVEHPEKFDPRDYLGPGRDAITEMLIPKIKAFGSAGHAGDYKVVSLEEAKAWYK
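40 nM FBPA preincubated 10 min at RT with compound (up to 57.5 uM final), then substrate plus GAPDH/TPI/NAD/arsenate coupling and diaphorase/resazurin added. Fluorescence read after 20 min at RT, 525/598 nm.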
* hit, by the source's call; ? = inconclusive; · = not tested or not shown; [ ] = dose if it differs, or a comment. Unless noted, calls follow the shape of the dose curve; as a rule, active = well fitted curve in the direction sought with a large enough effect; inconclusive = small, poorly fitted or top-dose-only effect, or another doubt; inactive = no such curve, though single readings can be large; an effect the other way counts as inactive or inconclusive.

SMILES | Shiga toxin inh | LmPK inh | Cycloheximide cs | TbPYK inhibitor | Sm TGR block | Giardia FBPA inh
CCOC(=O)N1CCC(=NNS(=O)(=O)c2cccc([N+](=O)[O-])c2)CC1 | 11.4 | 3.6% | 10.7 | 1.1% | 28.2µM* | 0.1%
COc1ccc(NC(=O)c2ccco2)cc1NC(=O)COc1ccc(C)cc1C | · | · | · | -5.1% | 5.7% | ·
COc1ccc(NC(=O)CCNS(=O)(=O)c2ccc3c(c2)CCCC(=O)N3)cc1 | · | · | · | 3.4% | -1.9% | ·
Cn1c(=O)c(-c2ccc(F)cc2)nc2cncnc21 | · | · | · | -0.3% | · | 5.9%
CC(=O)c1ccc(NC(=O)Cn2c(-n3nc(C)cc3C)nc(C)cc2=O)cc1 | · | · | · | -10.0%[15.4 µM] | ? | ·
CC(=O)Cc1nsc(NC(=O)c2ccc(-c3ccc(F)cc3)o2)n1 | 12.9 | 3.2% | 15.7* | 13.3% | · | -8.4%
Cc1nc2ccccc2n1CCc1nc2c3ccccc3nc(SCc3cccc(F)c3)n2n1 | · | · | · | 0.9% | 5.1% | ·
Cc1ccc(NC(=O)c2ccnc(C(C)(C)C)c2)cc1 | 70.8* | 4.0% | 16.5* | -1.0% | -3.7% | -7.8%
COc1ccc(O)c(/C=N/N2CCCCC2)c1 | 83.0* | ? | 53.7* | -9.3% | 2.8% | -4.8%
O=C1CC(c2cccs2)Sc2nc3ccccc3n21 (configuration not stated) | 106.2* | -15.2% | 44.9* | -11.3% | 2.5% | -1.3%
CCOc1cc(/C=C(\C#N)c2nc3ccccc3[nH]2)ccc1OC(C)C(=O)O (configuration not stated) | 76.6* | -2.1% | 30.2* | -2.6% | 2.6% | -13.1%
CCOC(=O)c1cc2c(=O)n3ccccc3nc2n(CC2CCCO2)c1=NC(=O)c1ccccc1OCC (configuration not stated) | · | · | · | -0.5% | -1.3% | ·
COc1ccccc1N1CCN(C(=O)CSc2n[nH]c(-c3ccccc3Cl)n2)CC1 | · | · | · | -2.6% | 1.1% | ·
Cc1cc(C)cc(NC(=O)N2CCN(c3cc(-c4noc(C)n4)ccc3C)CC2)c1 | · | · | · | -0.4% | -2.7% | ·
O=c1cc(N2CCOCC2)cnn1-c1ccccc1 | 72.6* | -6.0% | 39.8* | -0.9% | 1.5% | 5.4%
c1ccc2oc(NC3=NCN(C4CCCCC4)CN3)nc2c1 | 18.2 | -2.2% | 20.4* | 1.2% | 1.5% | 0.4%
CC1(C)OC2CC3C4CC(F)C5=CC(=O)C=CC5(C)C4C(O)CC3(C)[C@]2(C(=O)CO)O1 (some centres not stated) | · | · | · | · | · | 0.2%
Cc1ccc(/C=C/C(=O)O)cc1S(=O)(=O)N(C)CCO | -6.0 | 2.4% | -3.0 | 38.6% | 22.4µM* | 2.0%
O=C(Nc1cccnc1)c1ccccc1-c1ccccc1 | -12.2 | -4.5% | -1.2 | 2.0% | 0.0%[57.1 µM] | 1.1%
O=Cc1ccc2ccc3cccnc3c2n1 | 33.6 | 5.2% | 12.1 | 35.3% | -18.0% | 10.8%
CC(NC(=O)Cc1ccccc1)C(=O)O (configuration not stated) | · | · | · | -0.6% | 50.1µM* | ·
COc1ccc(C(=O)COC(=O)c2cc(C)no2)c(OC)c1 | · | · | · | -0.4% | -10.2% | ·
CCOC(=O)C1CCN(c2ncnc3nc[nH]c23)CC1 | -10.8 | -1.6% | -5.9 | 1.3% | -9.5% | -11.3%
Cc1ccccc1NC(=S)NNC(=O)c1ccncc1 | 12.4 | -14.5% | -2.2 | 3.4% | · | 0.1%
O=C(Nc1nc2ccccc2[nH]1)c1ccc(F)cc1 | 20.9 | 12.6µM* | 19.9* | -29.4% | 12.4% | -7.9%
SMILES | Shiga toxin inh | LmPK inh | Cycloheximide cs | TbPYK inhibitor | Sm TGR block | Giardia FBPA inh
CC(=O)c1ccc(NC(=S)Nc2ccc3cn[nH]c3c2)cc1 | 47.7 | -4.0% | 12.6 | 1.2% | 20µM* | -21.9%
CN1CCN(C2CN(Cc3cn(Cc4ccc(C(F)(F)F)cc4)nn3)S(=O)(=O)C2)CC1 (configuration not stated) | · | · | · | 3.8% | · | ·
O=C(CCS(=O)(=O)Cc1ccccc1)N1CCN(c2ccc([N+](=O)[O-])cc2)CC1 | 24.1 | 1.8% | 1.2 | -0.3% | 25.1µM* | -0.2%
COc1ccc(OC)c(Nc2ccc(Nc3cc(OC)ccc3OC)nn2)c1 | -6.1 | 0.7% | -4.0 | -2.6% | -24.1% | -12.3%
Cc1ccc(C2C(C(=O)c3cccs3)=C(O)C(=O)N2c2ccc(S(N)(=O)=O)cc2)cc1 (configuration not stated) | 40.4 | 4.1% | 24.5* | -4.3% | -30.6% | -7.3%
CN1CCN(C(=O)CNC(=O)c2cccs2)CC1 | · | · | · | -4.4% | · | ·
COc1cccc(-c2cnc(C(O)c3ccc(F)c(C)c3)[nH]2)c1 (configuration not stated) | · | · | · | -1.1% | · | ·
Cc1c(Cl)cccc1NC(=O)c1ccc2c(c1)CCCN2S(C)(=O)=O | · | · | · | -0.5% | 1.3% | ·
C/C(CCC1CC(C)OC1=O)=N/Nc1nc(-c2ccccc2)cs1 (configuration not stated) | 44.1* | 1.0% | 21.8* | -0.1% | -25.7% | ?
COc1ccc(OCC(=O)c2c[nH]c3ccccc23)cc1 | 53.7* | -0.8% | 45.1* | -18.0% | 3.1% | 2.7%
CC(C)COC(=O)/C(C#N)=C/c1c[nH]c2ccccc12 | 42.9 | 1.9% | 18.0* | -10.9% | 6.9% | -0.2%
Clc1ccc(/C=N/N2CCCCC2)cc1 | 33.6* | -24.4% | 28.6* | 10.3% | 8.8% | -7.1%
O=C(CSc1nnc(SCc2ccccc2)s1)N/N=C/C=C/c1ccco1 | -2.1 | 1.5% | 1.7 | -1.2% | 39.8µM* | -21.1%
O=[N+]([O-])c1cc(/C=N/N2CCN(Cc3ccccc3)CC2)ccc1Cl | -6.4 | -3.3% | -0.8 | -3.3% | · | 0.5%
Cc1ccnc(NC(=O)c2ccccc2NC(=O)C(C)(C)C)c1 | -2.1 | 0.2% | 0.4 | -1.4% | -0.1% | -2.6%
COc1ccc(/C=C2\OC(=S)N(C)C2=O)cc1 | 23.3 | 3.8% | 10.8* | -1.7% | 32.8% | -3.9%
CC(=O)Nc1ccc(SCC(CC(C)C)N2CCN(CC(C)C)CCC2=O)cc1 (configuration not stated) | -13.5 | · | -10.0 | · | · | 2.1%
O=C(CCSc1nc(-c2ccco2)cc(C(F)(F)F)n1)NCCc1ccccc1 | 53.8 | 3.9% | 33.2* | -5.6% | 2.7% | 5.5%
CC(=O)NCCNc1ncnc2ccc(-c3c(C)noc3C)cc12 | · | · | · | · | · | 0.9%
Cc1cc2nc3s/c(=C/c4ccc(-c5ccccc5C(=O)O)o4)c(=O)n3c2cc1C | 12.9 | -4.5% | 10.5 | -19.7% | 3.55µM* | -5.8%
CC(C)Sc1nnc(NC(=O)CCc2ccccc2)s1 | 7.0 | -6.1% | 16.3 | -1.8% | 2.4% | 4.5%
CCOc1ccccc1Nc1ncnc2c1c(-c1ccccc1)cn2-c1ccc(OC)cc1 | · | · | · | 2.1% | 2.6% | ·
Cc1cc(C)n(-c2nc(NCCO)c3c4c(sc3n2)CCCC4)n1 | 25.7 | 4.5% | 23.5* | -9.9% | 3.2% | 1.0%
COc1ccc(CCNC(=S)NCc2cccs2)cc1OC | -1.7 | -1.7% | -0.9 | -0.6% | -2.9% | -2.9%
O=C(CCCOc1ccc(Cl)cc1Cl)NCCCO | -20.4 | -0.6% | 11.7 | -4.0% | -3.9% | 6.4%
